Most compounds without a hit are left out; they make up all but 4.4% or so of the library.
tim10-1 inh = inhibits growth of tim10-1 mutant yeast; S. cerevisiae tim10-1 ts strain growth, BacTiter-Glo, 24 h; inhibition, % at 20 µM; hit rate 2.2% among 330,000; AID 463190;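 active = inhibition of at least 40%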;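 also: mutant grown at 25 °C; 0% = DMSO wells with yeast and 100% = wells holding no yeast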
SKKanGAS inh = SKKanGAS growth inhibition; S. pyogenes SKKanGAS, kanamycin growth, BacTiter-Glo, 6 h; inhibition, % at 7.5 µM; hit rate 1.3% among 300,000; AID 1662;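 active = mean replicate score, as percent of positive control median, at least 50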;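 also: strain carries kanamycin resistance gene driven by streptokinase promoter and grows in 40 µg/ml kanamycin; loss of luminescence reflects streptokinase promoter inhibition or plain growth inhibition; 0% = median of DMSO wells and 100% = positive control at its reference dose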
PfHsp90 yeast 2 = inhibits growth of yeast expressing Plasmodium falciparum Hsp90; S. cerevisiae expressing PfHsp90, BacTiter-Glo ATP, 48 h; yeast lacking PDR1 and PDR3 efflux regulators; inhibition, % at 9.4 µM; hit rate 0.32% among 310,000;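 active = every replicate shows inhibition above about 80%, whatever the replicate mean, limit read from the data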;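 also: 0% = DMSO neutral controls and 100% = 20 µM radicicol positive controls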
tim23-1 inh = tim23-1 yeast growth inhibition; S. cerevisiae tim23-1 growth, BacTiter-Glo luminescence, 24 h; AID 463212; hit rate 1.3% among 330,000; inhibition, % at 20 µM;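 active = growth inhibition of the mutant yeast at or above 50%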;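 also: temperature-sensitive mutant grown at 25 °C; plate controls were DMSO-treated mutant yeast for no effect and medium wells lacking yeast for full effect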
TIM10 inh = TIM10 yeast growth inhibition. S. cerevisiae TIM10 strain growth, BacTiter-Glo luminescence, 24 h. inhibition, % at 10 µM. hit rate 1.4% among 330,000. AID 463195;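 active = inhibition of 40% or more at the single tested concentration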;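 also: wild-type TIM10 isogenic control strain grown at permissive 25 °C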
tim10-1 conf = confirmation of tim10-1 mutant yeast growth inhibitors; inhibition, % at 20 µM; hit rate 56% among 7,400; shares compounds with tim10-1 inh; S. cerevisiae tim10-1 ts strain growth, BacTiter-Glo, 24 h;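 active = inhibition of yeast growth at or above a set limit in either of two repeat tests at 20 µM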;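 also: tim10-1 mutant grown at permissive 25 °C to find synthetic lethal compounds; 0% = DMSO yeast wells and 100% = medium wells without yeast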
tim10 confirm = confirmation of TIM10 yeast growth inhibitors; shares compounds with TIM10 inh; S. cerevisiae tim10 strain growth, BacTiter-Glo luminescence, 24 h; inhibition, % at 10 µM; hit rate 63% among 4,600; AID 463215;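 active = inhibition of yeast growth at or above a set limit in either of two replicates at 10 µM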;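 also: this counterscreen used the strain with wild-type TIM10; 0% = yeast with DMSO and 100% = medium wells lacking yeast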
tim23-1 conf = tim23-1 yeast growth inhibition, confirmed; shares compounds with tim23-1 inh; inhibition, % at 20 µM; AID 463218; S. cerevisiae tim23-1 growth, BacTiter-Glo luminescence, 24 h; hit rate 83% among 4,400;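 active = inhibition above about 39% in either of two replicate wells at 20 µM, limit read from the data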;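 also: temperature-sensitive tim23-1 mutant grown at 25 °C; 0% = DMSO wells with yeast and 100% = medium wells without yeast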
* marks the source's active call; other numbers are inactive results; nt = no result given.

SMILES | tim10-1 inh | SKKanGAS inh | PfHsp90 yeast 2 | tim23-1 inh | TIM10 inh | tim10-1 conf | tim10 confirm | tim23-1 conf
CCN1C(=O)/C(=C\c2ccc3c(c2)OCO3)C(C(=O)OC)=C1C | 47* | -8 | nt | 50 | 56* | 45* | 43* | 62*
CCC(=O)Nc1cccc(-c2csc(-c3ccccc3)n2)c1 | 40* | 5 | 6 | 55* | 52* | 35* | -5 | 60*
c1ccc(-c2nc3nonc3nc2-c2ccccc2)cc1 | 80* | 3 | -65 | 61* | 64* | 72* | 57* | 84*
O=C(COC(=O)c1cc[n+]([O-])cc1)NC(=O)c1ccc(OC(F)F)cc1 | -3 | nt | 4 | -2 | 1 | nt | nt | nt
O=C(O)c1ccc(/C=N/NC(=O)c2ccc3c(c2)OCCO3)cc1 | -2 | 0 | 2 | 20 | 14 | nt | nt | nt
CCOC(=O)c1ccc(-c2c(-c3ccccc3OC)sc3ccc(OC)cc23)cc1F | 2 | nt | -4 | -6 | 12 | nt | nt | nt
N#CCCN(C(=O)CN1CCN(S(=O)(=O)c2ccc3c(c2)OCCO3)CC1)c1ccc(F)cc1 | -12 | nt | nt | -16 | 5 | nt | nt | nt
O=C(NNC(=O)C1CC1)c1ccc(F)cc1F | 9 | nt | nt | -6 | 3 | nt | nt | nt
COc1ccccc1C(=O)N1c2ccccc2Sc2ccccc21 | 18 | -5 | 5 | 45 | 22 | nt | nt | nt
N/C(=N\OC(=O)c1ccc(F)cc1)c1ccccc1 | 68* | 5 | -3 | 73* | 63* | 64* | 61* | 76*
O=C(Nc1cccc(C(F)(F)F)c1)c1cccnc1N1CCN(CCO)CC1 | 10 | -7 | 6 | 11 | -7 | nt | nt | nt
COc1cccc(COC(=O)Cc2ccc(S(=O)(=O)N3CCOCC3)s2)c1OC | 19 | nt | -6 | 20 | 16 | nt | nt | nt
CCN(CC)C1CC(=O)N(c2cccc(C)c2)C1=O (stereo unspecified) | 59* | -3 | nt | 54* | 30 | 56* | nt | 66*
CCOc1c(Br)cc(/C=C(\C#N)C(=O)NC2CC2)cc1OC | 85* | 1 | 20 | 87* | 56* | 78* | 67* | 84*
COc1cccc(/C=N/n2c(N)c(S(=O)(=O)c3cccs3)c3nc4ccccc4nc32)c1OC | 11 | 21 | 7 | 11 | -3 | nt | nt | nt
O=[N+]([O-])c1cccc(S(=O)(=O)NCCCn2ccnc2)c1 | 3 | nt | -15 | 5 | -7 | nt | nt | nt
COc1cc2cnc(-c3ccccc3)c(C(=O)c3ccc(OCc4ccccc4)cc3)c2cc1OC | 20 | nt | -16 | 31 | 11 | nt | nt | nt
CCCCCCCCCC[N+](C)(C)CC/C=C1/c2ccccc2Sc2ccc(Cl)cc21 | 98* | 95* | 106* | 92* | 83* | 97* | 86* | 94*
COc1cc(OC)c(C#N)c(S(=O)(=O)Cc2ccccc2)c1 | 18 | -1 | 2 | 15 | 0 | nt | nt | nt
CCS(=O)(=O)n1nc(-c2ccc(Cl)cc2)nc1SCc1ccccc1 | 40* | 29 | nt | 62* | 9 | 2 | nt | 57*
Cc1ccc(S(=O)(=O)Nc2cc(Cl)c(O)c3ncccc23)cc1 | 62* | 79* | 104* | 73* | 45* | 29 | 49* | 82*
CN1c2ccccc2C(C)(C)C12C=Nc1c(cc(N3CCOCC3)c3ccccc13)O2 (stereo unspecified) | 24 | 24 | -25 | 21 | 7 | nt | nt | nt
O=C(Nc1nc(-c2cccs2)c(C(=O)C(F)(F)F)s1)c1ccccc1 | 61* | 7 | -11 | 69* | 33 | 50* | nt | 70*
COc1ccc([C@@H]2CC(=O)c3c(O)cc(O)cc3O2)cc1O | 10 | nt | -5 | 23 | 6 | nt | nt | nt
Oc1c(Br)cc(Br)cc1/C=N/c1nc2c(s1)CCCC2 | 53* | 51* | 74 | 76* | 42* | 28 | 30 | 91*
SMILES | tim10-1 inh | SKKanGAS inh | PfHsp90 yeast 2 | tim23-1 inh | TIM10 inh | tim10-1 conf | tim10 confirm | tim23-1 conf
COc1ccc(NC(=O)CN2C(=O)C(C)Oc3ccccc32)cc1OC (stereo unspecified) | 1 | 3 | -1 | 1 | -9 | nt | nt | nt
O=C(Nc1ccccc1N1CCCC1)c1ccc([N+](=O)[O-])o1 | 65* | 8 | -3 | 66* | 52* | 55* | 45* | 66*
N/C(=N\OC(=O)N1c2ccccc2Sc2ccccc21)c1ccccc1 | 61* | -7 | -9 | 66* | 84* | 48* | 85* | 50*
Cc1cc(NC(=O)CSc2nc3c(c(=O)n2C)SCC3)no1 | 0 | -1 | 6 | 0 | 13 | nt | nt | nt
Cn1nc(C(=O)NCC2COc3ccccc3O2)c2ccccc2c1=O (stereo unspecified) | 22 | nt | -5 | 26 | 13 | nt | nt | nt
Cc1cc(N)n2ncc(-c3cccc(Br)c3)c2n1 | 46* | nt | -11 | 82* | 51* | 50* | 52* | 40*
Cc1ccc(C)c2sc(NC(=O)C3CC3)nc12 | 39 | 4 | 11 | 38 | 38 | nt | nt | nt
Cc1ccccc1CC(=O)Nc1ccc(S(=O)(=O)N2CCOCC2)cc1 | -5 | -4 | 31 | 12 | -9 | nt | nt | nt
N#C/C(=C\c1cc(Br)ccc1F)C(=O)NC1CC1 | 77* | 0 | -9 | 90* | 51* | 60* | 80* | 91*
O=C(c1ccccc1)c1ccc2cc(O)ccc2c1 | 48* | 11 | -14 | 59* | 26 | 35* | nt | 53*
CCOc1ccc(NC2=CC(=O)CC(c3ccco3)C2)cc1 (stereo unspecified) | 18 | -6 | nt | 8 | 17 | nt | nt | nt
Cc1cc(Sc2ccc([N+](=O)[O-])cn2)ccc1Br | -15 | -1 | -6 | -3 | -7 | nt | nt | nt
Oc1c(Cl)cc(Cl)cc1C=Nc1cc(C(F)(F)F)ccc1N1CCc2ccccc2C1 | 60* | 87* | -15 | 58* | 33 | 36* | nt | 59*
O=C(c1nc[nH]c1C(=O)N1CCN(c2ccccc2)CC1)N1CCN(c2ccccc2)CC1 | 3 | nt | -4 | -4 | 8 | nt | nt | nt
O=C(c1ccc2c(c1)OCCO2)C1CCN(S(=O)(=O)c2ccc(F)cc2)CC1 | 43* | nt | -6 | 57* | 50* | 42* | 40* | 47*
CN(Cc1ccccc1)C(=O)c1ccc(NC(=O)Cc2ccc(NC(=O)C3CCN(S(=O)(=O)c4cccc([N+](=O)[O-])c4)CC3)cc2)cc1 | nt | nt | 8 | nt | nt | nt | nt | nt
CC(C)(C)C(=O)O/N=C(\N)Cc1ccc(-c2csnn2)cc1 | 75* | 7 | -4 | 51* | 47* | 82* | 52* | 30
